Data reported in PubChem BioAssay (NCI).
About 83,000 compounds went through this panel and 20% of them were active in at least one assay; those are over-represented in the sample as a whole.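 How to read the values: 0–100, growth inhibition (40 = 60% inhibited); 0, no net growth; -100 to 0, cell death (-40 = 40% of starting cells died; -100 = all dead).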 Active and inactive are the calls of the source. The calls were made as follows: active = growth percent below 10; inactive = the rest.

Columns and labels:
Test in all cases: NCI-60 one-dose screen, 48 h (100 = growth as untreated, 0 = no growth, -100 = all killed)
Settings in all cases: 10 µM unless noted
[1] = tested on: T-47D breast
[2] = tested on: BT-549 breast
[3] = tested on: MDA-MB-435 melanoma
[4] = tested on: SW-620 colon
[5] = tested on: MCF7 breast
[6] = tested on: HCT-116 colon
[7] = tested on: HCC-2998 colon
[8] = tested on: KM12 colon

Measured: growth

O=C(N/N=C/c1cc(Cl)ccc1O)c1ccccc1Nc1ccnc(C(F)(F)F)c1
inactive: [2] 18.7% | [3] 35.2% | [4] 36.3% | [5] 20.6% | [6] 32.2% | [7] 81.3%
active: [1] 8.91%

CCN1CCN(CCNc2nccc(-c3c(-c4ccc(F)c(OC)c4)nc4sccn34)n2)S1(=O)=O
inactive: [1] 87.3% | [2] 93.2% | [3] 26.6% | [4] 87.4% | [5] 50% | [6] 44.5% | [7] 89%

N#Cc1nc(-c2ccccc2)oc1S(=O)(=O)N1CCN(c2ccc(F)cc2)CC1
inactive: [1] 55.8% | [2] 59.7% | [3] 67.5% | [4] 32.9% | [5] 38.5% | [6] 52.8% | [7] 94%

COc1ccc(/C=C/c2c(C(=O)/C=C/c3ccccc3)c(C)nc3ccccc23)cc1
active: [3] -33% | [4] 2% | [6] -70.1%
inactive: [1] 12.9% | [2] 31.4% | [5] 12.8% | [7] 12.3%

Nc1nc(NC(=O)Nc2ccc(C(=O)O)cc2)nn1-c1ccc(S(N)(=O)=O)cc1
inactive: [1] 102% | [2] 91.3% | [3] 98.2% | [4] 87.7% | [5] 98.7% | [6] 95.4% | [7] 107%

N[C@H]1CCC[C@@H]1NCCCCN1C(=O)c2cccc3cc([N+](=O)[O-])cc(c23)C1=O
inactive: [1] 57.5% | [2] 68.3% | [3] 53.2% | [4] 26.7% | [5] 19.7% | [7] 51.9% | [8] 36.6%
active: [6] 9.25%

C=CCC(CCCC)(C(=O)OCC)C(=O)OCC
inactive: [1] 107% | [2] 96.7% | [3] 110% | [4] 114% | [5] 93% | [6] 104% | [7] 102% | [8] 108%

CCOC(=O)c1c(C)nc2c(c1N)/C(=C/c1ccc(OC)cc1)C(=O)N2Cc1ccccc1
inactive: [1] 40.7% | [2] 63.6% | [3] 63.4% | [4] 55.6% | [5] 22.8% | [6] 36.8% | [7] 62.8% | [8] 33.6%

FC(F)(F)c1ccc(Cn2cc(CSc3nc4ccccc4s3)nn2)cc1
inactive: [1] 90% | [2] 92.3% | [3] 101% | [4] 98.1% | [5] 92.8% | [6] 98.2% | [7] 104% | [8] 99%

Cc1cccc(Oc2ccc(Nc3ncnc4ccc(NC(=O)CN5CCN(C)CC5)cc34)cc2Cl)c1
inactive: [2] 70.3% | [6] 12.3% | [7] 19.3% | [8] 30.7%
active: [1] 7.58% | [3] -67.8% | [4] 3.68% | [5] 7.21%

Cc1ccc2c(-n3nc(C#N)c(C#N)c3N)cc(=O)[nH]c2c1
inactive: [1] 77% | [2] 86.9% | [3] 107% | [4] 99.3% | [5] 85.1% | [6] 76% | [7] 139% | [8] 94.8%

O=S(=O)(Oc1ccc(Br)cc1)c1ccc(Cl)cc1
inactive: [1] 88.5% | [2] 99.8% | [3] 104% | [4] 102% | [5] 91.7% | [6] 98.6% | [7] 83.2% | [8] 99.3%

Cc1c2ccncc2c(C)c2c1c1cc(CO)ccc1n2C
inactive: [2] 10.7% | [7] 15.5%
active: [1] -17.1% | [3] 6.7% | [4] 1.67% | [5] 4.26% | [6] -22.5% | [8] 9.22%

O=C(/C=C/c1ccccc1)c1ccc(Nc2nc(Nc3ccc(F)cc3)nc(Nc3ccc(Cl)cc3)n2)cc1
inactive: [1] 62.1% | [2] 101% | [3] 95.7% | [4] 90.4% | [5] 30.2% | [6] 49.6% | [7] 70.8% | [8] 91.6%

COc1ccc2[nH]cc(-c3nc(-c4c[nH]c5c(Cl)nccc45)cs3)c2c1
active: [4] 1.95%
inactive: [1] 24.5% | [2] 51.3% | [3] 51.8% | [5] 54.7% | [6] 36.4% | [7] 68.6% | [8] 33.3%

NC(N)=NS(=O)(=O)c1ccc(NC2=C(I)C(=O)c3ncccc3C2=O)cc1
inactive: [1] 106% | [2] 108% | [3] 109% | [4] 91.1% | [5] 97.9% | [6] 102% | [7] 111% | [8] 105%

CCN(CC)CCN1C(=O)c2cccc3c(/C=C/CN4C(=O)c5cccc6cccc(c56)C4=O)ccc(c23)C1=O
inactive: [1] 94.8% | [2] 89.8% | [3] 103% | [4] 90.4% | [6] 95.5% | [7] 105% | [8] 63.6%
active: [5] 4.8%

COc1ccc2c(c1)/C(=N/c1n[nH]c(=S)s1)C(=O)N2
inactive: [1] 69.6% | [2] 113% | [3] 104% | [4] 91.3% | [5] 25.1% | [6] 103% | [7] 107% | [8] 89%

O=C(Cn1nnc2ccccc21)N/N=C/c1c[nH]c2ccccc12
inactive: [1] 37.1% | [2] 52.4% | [4] 25.3% | [5] 22% | [6] 26.9% | [7] 78.8% | [8] 22.6%
active: [3] -15.9%

O=[N+]([O-])c1ccc(-c2cn3nc(-c4c[nH]c5ccccc45)sc3n2)cc1
inactive: [1] 64.8% | [2] 99.5% | [3] 107% | [4] 99.9% | [5] 79.5% | [6] 90.8% | [7] 86.1% | [8] 83.2%

CN(C)S(=O)(=O)Oc1ccc(-c2sc3cc(OS(=O)(=O)N(C)C)ccc3c2C(=O)c2ccc(OCCN3CCCCC3)cc2)cc1
inactive: [1] 44.8% | [2] 79.6% | [3] 78.6% | [4] 30.5% | [5] 26.4% | [6] 40.8% | [7] 89.2% | [8] 73.7%

CSC1=Nc2c(c(C)c(-c3ccccc3)n2CCCC(=O)O)C2=NC(=O)C[C@H](C)N12
inactive: [1] 113% | [2] 105% | [3] 102% | [4] 102% | [5] 88.8% | [6] 101% | [7] 104% | [8] 97.1%

C/C(=N\O)c1ccc(NC(=O)CSc2nnc(-c3cc(-c4ccc(S(C)(=O)=O)cc4)nc4ccccc34)n2-c2ccccc2)cc1
inactive: [1] 63% | [2] 88.2% | [3] 93.5% | [4] 97.4% | [5] 85.6% | [6] 83.7% | [7] 105% | [8] 81.9%

CSc1nc(C)c([N+](=O)[O-])c(N)n1
inactive: [1] 107% | [2] 98.9% | [3] 107% | [4] 104% | [5] 94.3% | [6] 91.1% | [7] 114% | [8] 99.5%

CCO/C=N/C1=C(C#N)C(c2ccc(F)cc2)c2sc3c(F)cccc3c2O1 (stereo not drawn)
active: [3] -23.7%
inactive: [1] 40.6% | [2] 48.5% | [4] 20.6% | [5] 15.7% | [6] 39% | [7] 77% | [8] 32.5%

CCCCCCCCCCCCCCCCCC1=NC(C)(C)CN1CC(C)O (stereo not drawn)
active: [4] 3.6% | [6] 7.84%
inactive: [1] 72.6% | [2] 101% | [3] 50.9% | [5] 42.4% | [7] 75.3% | [8] 44.1%

COc1ccc(/C=C/C(c2cc(OC)c(OC)c(OC)c2)n2cncn2)cc1 (stereo not drawn)
active: [3] -9.62%
inactive: [1] 30.8% | [2] 45.5% | [4] 26.6% | [5] 22.5% | [6] 22% | [7] 84.2% | [8] 30.7%

O=C(NNC(=O)c1ccc(NC(=O)c2ccccn2)cc1)Nc1ccc2ccccc2c1
inactive: [1] 106% | [2] 107% | [3] 110% | [4] 116% | [5] 96% | [6] 102% | [7] 121% | [8] 102%

C=CCN1C(=O)c2cccc3c(N4CCOCC4)ccc(c23)C1=O
active: [1] -2.1% | [2] -47.8% | [3] 0.357% | [4] 7.24% | [5] -0.408% | [6] -25.4% | [7] -34% | [8] -56.4%

Cc1ccc(-c2nc3nc(-c4ccccc4)nc(N4CCCN(S(C)(=O)=O)CC4)c3o2)cc1
inactive: [1] 92.1% | [2] 94.2% | [3] 34.5% | [4] 44.1% | [5] 65.1% | [6] 24.4% | [7] 96.6% | [8] 86.8%

CO[C@H](C(=O)[C@@H](O)[C@@H](C)O)[C@@H]1Cc2cc3cc(O[C@H]4C[C@@H](O[C@H]5C[C@@H](O)[C@H](O)C(C)O5)[C@H](O)C(C)(O)O4)cc(O)c3c(O)c2C(=O)[C@H]1O[C@H]1C[C@@H](O[C@H]2C[C@@H](O[C@H]3C[C@@H](OC)[C@H](O)C(C)O3)[C@@H](O)C(C)O2)[C@H](O)C(C)O1 (stereo partly drawn)
inactive: [1] 13.5% | [3] 24.8% | [4] 34% | [7] 39.9% | [8] 14.9%
active: [2] 4.37% | [5] 6.89% | [6] 6.03%
